We go through 93 molecules from PubChem BioAssay AID1851 (National Center for Advancing Translational Sciences (NCATS), 2009).

Values joined by “and” are separate entries in the source; they are usually repeats but may differ in a detail not shown here. Equal values may be shown once. Screen size: about 16,000 compounds; about 5,800 (36%) were called active. Not shown: some 23% with an inconclusive outcome. Calls follow the shape of the dose curve; as a rule, active = well fitted curve in the direction sought with a large enough effect; inconclusive = small, poorly fitted or top-dose-only effect, or effect the other way; inactive = no such curve, though single readings can be large or run the other way. Some of the results follow. A structure can be active in one record and inactive in another.
% is scaled to controls: 0 for no effect and ±100 for the full control effect.

Cytochrome P450 2C19 (Homo sapiens), sequence (P33261 whole entry, looked up): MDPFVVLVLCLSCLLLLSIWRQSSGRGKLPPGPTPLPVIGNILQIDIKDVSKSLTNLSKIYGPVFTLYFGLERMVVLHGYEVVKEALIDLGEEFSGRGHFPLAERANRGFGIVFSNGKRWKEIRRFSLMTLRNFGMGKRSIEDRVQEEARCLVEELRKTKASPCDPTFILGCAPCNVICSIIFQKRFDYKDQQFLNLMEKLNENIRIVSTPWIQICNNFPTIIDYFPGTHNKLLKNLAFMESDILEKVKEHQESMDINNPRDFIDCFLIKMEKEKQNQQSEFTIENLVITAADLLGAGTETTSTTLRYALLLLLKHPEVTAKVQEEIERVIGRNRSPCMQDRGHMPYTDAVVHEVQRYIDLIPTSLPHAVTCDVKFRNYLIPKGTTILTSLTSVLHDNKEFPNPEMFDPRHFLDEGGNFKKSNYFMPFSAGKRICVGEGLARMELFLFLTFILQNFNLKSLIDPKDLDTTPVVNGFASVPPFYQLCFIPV

The test concerns the target Cytochrome P450 2C19 (Homo sapiens) (UniProt P33261). In words: Cytochrome panel assay with activity outcomes. The following applies: recombinant CYP, pro-luciferin dealkylation, luminescence, p450-cyp2c19; series mostly up to 57.1 µM.
In the case of `CC(C)(O)/C=C\C(=O)[C@](C)(O)[C@H]1[C@H](O)C[C@]2(C)[C@@H]3CC=C4[C@@H](C=C(O)C(=O)C4(C)C)[C@]3(C)C(=O)C[C@@]12C`, the activity, negative = inhibition is -7.19% [at 11.4 µM] (inactive).
Consider `CC[C@@]1(c2ccc(N)cc2)CCC(=O)NC1=O`, for which the AC50 result was “inactive”.
Regarding `CC1=CC(=O)C2=C(C)C[C@@H](O)[C@@H]3[C@@H](OC(=O)[C@H]3C)[C@H]12`, the AC50 result is “inactive”.
The same measure, in the same setting: the value for `CC(C)CN1CC[C@@]2(CCCN(C(=O)Oc3ccccc3)C2)C1` was “inactive”.
Take `CC[C@@H](CO)Nc1nc(NCc2ccccc2)c2ncn(C(C)C)c2n1`: the AC50 entry was “inactive”.
The same measure, in the same setting: in the case of `CCOc1ccc(C2C(C#N)=C(N)Oc3c2c(=O)oc2ccccc32)cc1` (stereo not drawn) it was 5.62 µM (active); in that of `CC[C@@H](CO)NC(=O)[C@H]1C=C2c3cccc4c3c(cn4C)C[C@H]2N(C)C1`, 0.126 µM (active).
The same measure, in the same setting: in the case of `CC(=O)OCC1=C(C(=O)O)N2C(=O)[C@@H](N)[C@@H]2SC1` it was “inactive”; in that of `C[C@@]12CCC(=O)C=C1C=C[C@H]1[C@H]3CC[C@](O)(CCC(=O)O)[C@]3(C)CC[C@@H]12`, “inactive”.
For `O=C(c1ccc(-c2nnc(Nc3ccccc3)c3ccccc23)cc1)N1C[C@H]2C[C@H](C1)c1cccc(=O)n1C2`, the AC50 was 8.91 µM (active).
For `CCN(CC)CCO[C@H]1CC[C@@]2(C)C(=CC[C@@H]3[C@H]2CC[C@]2(C)C(=O)CC[C@H]32)C1`, the AC50 result was “inactive”.
With `CCCN(CCC)C1Cc2cc(OC)c(OC)cc2C1`, the AC50 entry was “inactive”.
Take `CC(=O)N1CCC2(CC1)CC(=O)c1cc(OCC(=O)N3CCN(C)CC3)ccc1O2`: the AC50 entry was “inactive”.
In the case of `Oc1ccc2c3c1O[C@@H]1c4[nH]c5c(c4C[C@@]4(O)[C@@H](C2)N(CC2CC2)CC[C@]314)C[C@]1(O)[C@@H]2Cc3ccc(O)c4c3[C@@]1(CCN2CC1CC1)[C@H]5O4`, the AC50 entry is “inactive”.
Same read-out and setting: the value for `Cc1cc(OCc2ccc([N+](=O)[O-])cc2)c2c3c(c(=O)oc2c1)CCCC3` was 0.708 µM (active); that for `CN1CC[C@@]2(CCCN(C(=O)c3ccncc3)C2)C1` was “inactive”.
On to `CCCC[N+]1(C)[C@@H]2CC(OC(=O)[C@@H](CO)c3ccccc3)C[C@H]1[C@H]1O[C@H]12` (stereo partly drawn), for which the AC50 entry was “inactive”.
For the molecule `CCOC(C(=O)OCCCN(CC)CC)(c1ccccc1)c1ccccc1`, the AC50 entry was “inactive”.
As to `O=C1CCCCCC1C1(O)C(=O)Nc2ccc(Br)cc21` (stereo not drawn), the AC50 was 4.47 µM (active).
Still for that read-out and setting: the value for `COc1ccc(C(=O)c2c(C)n(CCN3CCOCC3)c3cc(I)ccc23)cc1` was “inactive”.
With `C[C@@H]1Cc2cc3c(cc2C(c2ccc(N)cc2)=NN1)OCO3`, the AC50 was 2 µM (active).
On to `COc1cc2c(cc1O)C[C@@H]1c3c(cc(O)c(OC)c3-2)CCN1C`, for which the activity, negative = inhibition was 12.7% [at 11.4 µM] (inactive).
On to `COc1ccc(C[C@@H]2NC[C@H](O)[C@@H]2OC(C)=O)cc1`, for which the activity, negative = inhibition is 27.1% [at 25.6 µM] (inactive).
For the molecule `Cc1sc(NC(=O)C2C3CCC(O3)C2C(=O)O)c(C(=O)OC(C)C)c1-c1ccc(Cl)cc1` (stereo not drawn), the AC50 was 14.1 µM (active).
Regarding `C[C@@H](O)CN(CCN(C[C@@H](C)O)C[C@@H](C)O)C[C@@H](C)O.O=[N+]([O-])O.[Cu]`, the AC50 was 0.398 µM (active).
Turning to `O=C(O)[C@H]1C[C@@H]1[C@H](NP(=O)(c1ccccc1)c1ccccc1)c1ccccc1`, the AC50 entry is “inactive”.
On the same count and under the same terms, the value for `C[C@]12N[C@H](Cc3ccccc31)c1ccccc12` was “inactive”; that for `CN1[C@@H]2CC[C@H]1CC(O[C@@H](c1ccccc1)c1ccc(Cl)cc1)C2` (stereo partly drawn) was “inactive”; that for `NCc1cc(=O)[nH]o1` was “inactive”.
Take `CC[N+](CC)(CC)CCOc1cccc(OCC[N+](CC)(CC)CC)c1OCC[N+](CC)(CC)CC`: the AC50 entry is “inactive”.
Still for that read-out and setting: in the case of `c1csc(CN2CCC3(CCNCC3)CC2)n1` it was “inactive”; in that of `CC(Oc1ccc(-c2ccccc2)cc1)C(=O)O` (stereo not drawn), 28.2 µM (active).
`O=C(NCCN1CCN(C(=O)C(c2ccccc2)c2ccccc2)CC1)C(=O)Nc1ccccc1`: the concentration at half-maximal activity (AC50) was 25.1 µM (active).
Take `C=C[C@@H]1CN2CC[C@H]1C[C@H]2[C@H](O)c1ccnc2ccccc12`: the activity, negative = inhibition was 44.5% [at 11.4 µM] (inactive).
As for `CCCN1CCc2cccc3c2[C@@H]1Cc1ccc(O)c(O)c1-3`, the AC50 entry was “inactive”.
Still for that read-out and setting: in the case of `N[C@@H](CCCCP(=O)(O)O)C(=O)O` it was “inactive”.
With `C[N+]1(C)CCO[C@](O)(c2ccc(-c3ccc([C@]4(O)C[N+](C)(C)CCO4)cc3)cc2)C1`, the AC50 entry was “inactive”.
As to `O=c1cc(-c2ccc(O)cc2)oc2c([C@H]3O[C@@H](CO)[C@@H](O)[C@@H](O)[C@@H]3O)c(O)cc(O)c12`, the activity, negative = inhibition was 7.98% [at 25.6 µM] (inactive).
Consider `CCOC(=O)c1[nH]c(C)c(C(=O)N2CCC3(CC2)OCCO3)c1C`, for which the AC50 is 5.01 µM (active).
Regarding `CC(C)=C[C@H]1[C@@H](C(=O)OCc2cc3c(cc2Cl)OCO3)C1(C)C`, the AC50 was 1.58 µM (active).
As for `C[C@]12CC[C@H](O)CC1=CC[C@@H]1[C@H]2CC[C@]2(C)C(=O)CC[C@H]12`, the AC50 result was “inactive”.
Regarding `CC1=C2[C@@H]3OC(=O)[C@@H](C)[C@@H]3CC[C@]2(C)C=CC1=O`, the AC50 result was “inactive”.
As for `C[C@@]12CC[C@@H]3c4ccc(O)cc4CC[C@H]3[C@H]1CC[C@H]2O`, the AC50 entry was “inactive”.
As for `CCOC(=O)c1ncn2c1[C@H]1CCCN1C(=O)c1cc(OC)ccc1-2`, the AC50 result is “inactive”.
Consider `COc1cc([C@@H](O)CN)ccc1O`, for which the AC50 result was “inactive”.
On to `COC(=O)C1=CCCN(C)C1`, for which the AC50 result is “inactive”.
Take `CCN(CC)C(=O)N[C@@H]1C[C@H]2c3cccc4[nH]cc(c34)C[C@@H]2N(C)C1`: the AC50 entry was “inactive”.
As for `CCCN(CCC)[C@@H]1CCc2c(OC)cccc2[C@@H]1C`, the AC50 result was “inactive”.
For the molecule `COc1cccc2c1[C@H](CO)N1[C@H](C#N)[C@@H]3C[C@H](C(=O)O)[C@@H]([C@@H]1C2)N3C`, the activity, negative = inhibition is 11.2% [at 11.4 µM] (inactive).
Turning to `NO`, the AC50 entry was “inactive”.
The same measure, in the same setting: the value for `Cc1ccccc1-c1cncnc1NCCc1cnc[nH]1` was 0.0501 µM (active); that for `COC(=O)Nc1nc2ccc(C(=O)c3cccs3)cc2[nH]1` was “inactive”.
On to `CCCCn1c(O)c(C(CC)=Nc2ccc(OC)cc2OC)c(=O)[nH]c1=O`, for which the AC50 was 15.8 µM (active).
As to `COc1ccc2c(c1)CN([C@H](C)[C@@H]1CC[C@@H]3[C@H]4CC[C@H]5C[C@@H](O)CC[C@@]5(C)[C@H]4CC[C@]31C)CO2`, the AC50 is 1 µM (active).
Regarding `O=[N+]([O-])O[C@H]1CO[C@H]2[C@H]1OC[C@@H]2O[N+](=O)[O-]`, the AC50 entry was “inactive”.
As to `CC(C)(C)NC[C@@H](O)COc1cccc2[nH]c(C#N)cc12`, the half-maximal activity concentration (AC50) was 15.8 µM (active).
Turning to `Clc1ccc(C2=CCC[C@H]3CC[C@@H]2N3)cn1`, the AC50 entry was “inactive”.
`CS(=O)c1ccc(-c2nc(-c3ccc(F)cc3)c(-c3ccncc3)[nH]2)cc1` (stereo not drawn): the concentration at half-maximal activity (AC50) entry was “inactive and 39.8 nM (active)”.
Still for that read-out and setting: the value for `Cn1c(=O)c2[nH]cnc2n(C)c1=O` was “inactive”.
Consider `O[C@@H](c1cc(-c2ccccc2)nc2c1ccc1ccccc12)[C@@H]1CCCCN1`, for which the activity, negative = inhibition was -42.2% [at 11.4 µM] (inactive).
In the case of `O=C(O)[C@@H](O)[C@@H](O)[C@@H]1[O][Sb][O][C@@H]1CO`, the activity, negative = inhibition was 21.2% [at 11.4 µM] (inactive).
For `O=C(O)Cc1cccnc1C(=O)O`, the AC50 entry was “inactive”.
Consider `CC(C)C[C@H](NP(=O)(O)O[C@@H]1O[C@@H](C)[C@@H](O)[C@@H](O)[C@H]1O)C(=O)N[C@@H](Cc1c[nH]c2ccccc12)C(=O)O`, for which the AC50 result is “inactive”.
Still for that read-out and setting: the value for `C[C@@H]1O[C@H](C[N+](C)(C)C)CS1` was “inactive”; that for `COc1ccc(Cl)cc1NC(=O)NCCCl` was 20 µM (active).
In the case of `NCC[C@H](O)C(=O)N[C@H]1C[C@@H](N)[C@@H](O[C@H]2O[C@@H](CN)[C@@H](O)[C@@H](O)[C@@H]2N)[C@@H](O[C@H]2O[C@@H](CO)[C@@H](O)[C@@H]2O)[C@@H]1O`, the activity, negative = inhibition was 23.6% [at 25.6 µM] (inactive).
In the case of `COC(=O)[C@H]1C(=O)c2ccccc2O[C@@](C(=O)OC)(c2ccccc2)[C@@H]1c1ccccc1`, the activity, negative = inhibition was -43% [at 11.4 µM] (inactive).
`NP(N)(=O)NC(=O)c1ccc(F)cc1`: the AC50 entry is “inactive”.
Take `Cc1cc[c]([Sb]2[O][C@H]([C@H](O)[C@H](O)C(=O)O)[C@@H](CO)[O]2)cc1`: the activity, negative = inhibition was 30.4% [at 11.4 µM] (inactive).
For the molecule `Nc1nc(OCc2ccccc2)c2[nH]cnc2n1`, the AC50 was 6.31 µM (active).
For the molecule `CCCN(C/C=C\I)[C@@H]1CCc2ccc(O)cc2C1`, the AC50 is 1 µM (active).
On to `O=P(O)(O)c1ccccc1` (tested in a mixture with another compound), for which the activity, negative = inhibition was 41.3% [at 11.4 µM] (inactive).
In the case of `Cc1ccc(N(C)C(=O)Oc2cccc3ccc(C)nc23)cc1`, the AC50 is 7.94 µM (active).
`CC1CN=C(Nc2cccc3ccccc23)S1` (stereo not drawn): the AC50 was 3.98 µM (active).
In the case of `C[N+](C)(C)CCCCCCCCCC[N+](C)(C)C`, the AC50 entry is “inactive”.
`C=CCN1C[C@H](C)N([C@H](c2ccc(C(=O)N(CC)CC)cc2)c2cccc(O)c2)C[C@H]1C`: the AC50 result was “inactive”.
`CCCN1CCC[C@H](c2cccc(C#N)c2)C1`: the AC50 result is “inactive”.
In the case of `C[C@@]12CC[C@H]3[C@@H](CCC4=C(O)C(=O)CC[C@]43C)[C@H]1CCC2=O`, the AC50 entry was “inactive”.
Regarding `CCCCn1c(O)c(C(CC)=NCc2ccc(F)cc2)c(=O)[nH]c1=O`, the AC50 is 7.08 µM (active).
Consider `C[C@@H]1O[C@@H](O[C@H]2C[C@@H](O)[C@@]3(CO)[C@H]4[C@H](O)C[C@]5(C)[C@@H](C6=CC(=O)OC6)CC[C@]5(O)[C@H]4CC[C@@]3(O)C2)[C@@H](O)[C@H](O)[C@H]1O`, for which the activity, negative = inhibition was 30.3% [at 11.4 µM] (inactive).
As to `NNC(=O)c1ccc(O)cc1`, the AC50 result is “inactive”.
As for `O=c1c(O)c(-c2ccc(O)c(O)c2)oc2cc(O)cc(O)c12`, the AC50 result is “inactive”.
Take `O=S(=O)(c1ccccc1)N1CCCCC1c1cccnc1` (stereo not drawn): the AC50 is 10 µM (active).
With `Cc1[nH]c2ccc(O)cc2c1CCN`, the AC50 entry was “inactive and 7.94 µM (active)”.
Same read-out and setting: the value for `C/C(=C\c1ccc(N(C)C)cc1)[N+](=O)[O-]` was 14.1 µM (active); that for `C=C[C@H]1CN2CC[C@@H]1C[C@H]2[C@@H](O)c1ccnc2ccccc12` was “inactive”.
In the case of `C[C@@]12CC[C@H]3[C@@H](CCC4=CC(=O)CC[C@]43C)[C@H]1CC[C@H]2C(=O)CO`, the AC50 result was “inactive”.
Consider `CN1[C@@H]2CC[C@H]1CC(NC(=O)c1nn(C)c3ccccc13)C2` (stereo partly drawn), for which the AC50 result was “inactive”.
Turning to `CN(CCc1ccc(Cl)c(Cl)c1)[C@H]1CCCC[C@H]1N1CCCC1`, the AC50 is 15.8 µM (active).
With `CN(C)CC/C=C1\c2ccccc2Sc2ccc(Cl)cc21`, the activity, negative = inhibition is -17.3% [at 11.4 µM] (inactive).
`CCCN1CCC[C@H](c2cccc(O)c2)C1`: the AC50 entry is “inactive”.
As for `COc1cc(CNC(=O)CCCC/C=C\C(C)C)ccc1O`, the AC50 result was “inactive and 6.31 µM (active)”.
Same read-out and setting: the value for `NC(=O)CN1C[C@@H](O)CC1=O` was “inactive”.
